Screening data from PubChem BioAssay.
BAZ2B block = inhibitors of human BAZ2B bromodomain; Q9UIF8; AlphaScreen BAZ2B-H3K14Ac peptide displacement; Potency, µM (series often up to 114 µM), usual class: inhibitors; 360,000 compounds, 4.4% hits; AID 504333; note: nearly all actives have a fitted effect of over 60% in size
Target sequence (Q9UIF8 whole entry, looked up): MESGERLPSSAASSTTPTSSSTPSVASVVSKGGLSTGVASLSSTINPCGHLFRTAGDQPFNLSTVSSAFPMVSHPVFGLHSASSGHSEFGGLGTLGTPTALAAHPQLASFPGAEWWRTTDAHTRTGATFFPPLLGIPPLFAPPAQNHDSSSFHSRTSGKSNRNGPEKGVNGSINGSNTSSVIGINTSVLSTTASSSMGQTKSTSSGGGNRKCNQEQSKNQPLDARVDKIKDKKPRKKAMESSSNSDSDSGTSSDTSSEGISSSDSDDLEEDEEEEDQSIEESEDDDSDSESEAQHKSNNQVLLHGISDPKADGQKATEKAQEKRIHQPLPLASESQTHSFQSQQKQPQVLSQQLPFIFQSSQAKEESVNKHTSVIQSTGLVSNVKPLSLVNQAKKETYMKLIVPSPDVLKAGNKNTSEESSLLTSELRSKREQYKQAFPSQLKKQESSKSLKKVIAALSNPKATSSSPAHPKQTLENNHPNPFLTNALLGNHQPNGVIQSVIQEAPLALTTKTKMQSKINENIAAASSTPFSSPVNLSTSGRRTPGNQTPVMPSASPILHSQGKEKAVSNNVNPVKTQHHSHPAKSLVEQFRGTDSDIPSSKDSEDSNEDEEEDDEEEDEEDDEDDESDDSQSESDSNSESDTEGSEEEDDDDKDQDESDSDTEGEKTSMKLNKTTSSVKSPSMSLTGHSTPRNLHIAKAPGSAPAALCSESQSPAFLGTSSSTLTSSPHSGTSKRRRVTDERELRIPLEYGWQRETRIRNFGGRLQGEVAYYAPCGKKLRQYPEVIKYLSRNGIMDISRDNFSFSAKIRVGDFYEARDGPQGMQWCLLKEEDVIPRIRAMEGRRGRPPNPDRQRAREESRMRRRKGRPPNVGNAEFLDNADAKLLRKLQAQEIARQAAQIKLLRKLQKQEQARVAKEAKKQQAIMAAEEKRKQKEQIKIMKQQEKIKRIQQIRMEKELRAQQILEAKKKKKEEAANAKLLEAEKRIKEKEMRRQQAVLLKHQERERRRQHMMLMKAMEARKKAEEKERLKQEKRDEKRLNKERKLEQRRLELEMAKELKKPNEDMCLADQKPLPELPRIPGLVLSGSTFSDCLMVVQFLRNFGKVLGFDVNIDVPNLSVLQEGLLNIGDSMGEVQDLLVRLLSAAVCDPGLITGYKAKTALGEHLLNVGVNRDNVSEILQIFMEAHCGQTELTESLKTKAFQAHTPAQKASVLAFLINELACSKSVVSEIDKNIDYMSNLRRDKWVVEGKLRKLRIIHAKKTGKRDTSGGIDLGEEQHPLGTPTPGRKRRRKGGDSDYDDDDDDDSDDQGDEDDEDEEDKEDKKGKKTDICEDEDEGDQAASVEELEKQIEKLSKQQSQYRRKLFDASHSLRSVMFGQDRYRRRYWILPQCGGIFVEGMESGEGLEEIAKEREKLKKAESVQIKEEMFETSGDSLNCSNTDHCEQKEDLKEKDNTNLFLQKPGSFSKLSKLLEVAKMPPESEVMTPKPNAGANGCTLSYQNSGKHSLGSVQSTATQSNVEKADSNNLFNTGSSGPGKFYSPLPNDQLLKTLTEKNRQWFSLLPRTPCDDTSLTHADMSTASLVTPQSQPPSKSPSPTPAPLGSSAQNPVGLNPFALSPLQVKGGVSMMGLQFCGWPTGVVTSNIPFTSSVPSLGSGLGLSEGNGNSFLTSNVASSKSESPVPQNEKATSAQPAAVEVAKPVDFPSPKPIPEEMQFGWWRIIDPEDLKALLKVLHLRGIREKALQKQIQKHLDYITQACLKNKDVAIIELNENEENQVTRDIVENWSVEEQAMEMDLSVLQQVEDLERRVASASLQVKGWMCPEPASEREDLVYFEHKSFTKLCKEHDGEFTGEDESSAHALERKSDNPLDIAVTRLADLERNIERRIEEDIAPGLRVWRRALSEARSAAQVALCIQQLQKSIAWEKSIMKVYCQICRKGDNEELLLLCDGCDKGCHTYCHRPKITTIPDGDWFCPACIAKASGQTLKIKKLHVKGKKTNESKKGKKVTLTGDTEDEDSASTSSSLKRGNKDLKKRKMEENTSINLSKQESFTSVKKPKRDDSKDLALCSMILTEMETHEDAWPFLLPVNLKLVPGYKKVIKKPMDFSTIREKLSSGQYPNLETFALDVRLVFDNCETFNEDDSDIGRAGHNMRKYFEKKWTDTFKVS
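In this displacement format the biotinylated H3(5-23) peptide acetylated at Lys14 serves as ligand at 50 nM, with BAZ2B at 50 nM in PBS pH 7.4 containing 0.01% Tween-20. Donor and acceptor beads are 10 ug/mL final.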
JMJD2A Tudor inh = inhibitors of human JMJD2A Tudor domain. O75164. AlphaScreen JMJD2A-Tudor / H3K4me3 peptide binding. Potency, µM (doses to about 114 µM), hits mostly inhibitors. 390,000 compounds, 4.4% hits. AID 504339; note: nearly all actives have a fitted effect of over 50% in size
G9a block = inhibitors of human histone lysine methyltransferase G9a; G9a H3K9 monomethylation, AlphaScreen, 2 h; Potency, µM (highest dose often 102 µM), most hits filed as inhibitors; 350,000 compounds, 8.8% hits; note: nearly all actives have a fitted effect of over 75% in size
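Chemiluminescent proximity detection of H3K9 monomethylation, read after 10 min bead incubation in the dark. Reaction: 20 nM G9a, 500 nM biotin-H3K9 peptide, 20 uM SAM cofactor, 2 h, room temperature, following 15 min enzyme-compound preincubation.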
PLK1 PBD inh = inhibitors of human PLK1 polo-box domain binding; P53350; Potency, µM, actives largely listed as inhibitors; Plk1 PBD binding of FITC phosphopeptide, fluorescence polarization; 360,000 compounds, 2.8% hits; note: series mostly up to about 57 µM; nearly all actives have a fitted effect of over 65% in size
Sfp inh = inhibitors of Bacillus subtilis Sfp phosphopantetheinyl transferase; Q9F4F7; Biochemical Sfp PPTase activity, qHTS; Potency, µM, most hits filed as inhibitors; 310,000 compounds, 3.5% hits;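 note: the enzyme is Sfp with the accession as filed and its product quenches rhodamine fluorescence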
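After 15 min at room temperature with compound, 15 nM Sfp received 5 uM rhodamine-CoA plus 12.5 uM BHQ-2-ybbR (50 mM Hepes pH 7.6, 10 mM MgCl2). Rate came from the fluorescence difference over 30 min, ex 525/em 598 nm.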
HP1b chromo inh = blocks HP1-beta chromodomain binding to methylated histone tails | AlphaScreen HP1-beta / biotin-H3K9me3 peptide binding | 390,000 compounds, 0.56% hits | P83916 | Potency, µM (top dose mostly 114 µM), most hits filed as inhibitors; note: nearly all actives have a fitted effect of over 70% in size
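HP1-beta protein (50 nM final) preincubated 30 min at room temperature with biotinylated H3(1-18)K9me3 peptide (50 nM) in PBS pH 7.4, 0.01% Tween-20, then compound added for 30 min. AlphaScreen streptavidin donor/nickel chelate acceptor beads (10 ug/mL final), 30 min dark, luminescence read.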
Each line names hits and unclear results; the compound was inactive in the other large screens. This is a sample that favours compounds with a hit; in the whole collection about 12% have one here. Calls come from the whole dose curve; as a rule, active = well fitted curve in the direction sought with a large enough effect; inconclusive = small, poorly fitted or top-dose-only effect, or another doubt; inactive = no such curve, though single readings can be large; an effect the other way counts as inactive or inconclusive.

CCCCCCCn1ccc(=N)cc1	G9a block 6.3µM
CCOc1cc(N2CCOCC2)c(OCC)cc1NC(=O)C(C)(C)C	none (no result: BAZ2B block)
COc1ccc(NC(=O)CCCS(=O)(=O)c2nc(-c3ccc(OC)c(OC)c3)cc(C(F)(F)F)n2)cc1OC	G9a block 15.8µM (no result: PLK1 PBD inh, Sfp inh)
Cc1c(C(=O)O)sc2nc(CSc3ncc(C(F)(F)F)cc3Cl)[nH]c(=O)c12	BAZ2B block 50µM, JMJD2A Tudor inh 50µM, HP1b chromo inh inconclusive
COc1ccc(C2C=C(C34CC5CC(CC(C5)C3)C4)NC(=S)N2)cc1 (stereo not drawn)	BAZ2B block inconclusive, JMJD2A Tudor inh inconclusive, G9a block inconclusive, PLK1 PBD inh 12µM
COc1ccc(CCN2C(=O)CN(C3CCCCCC3)C(=O)C2c2ccc(OC(C)C)c(OC)c2)cc1OC (stereo not drawn)	none (no result: PLK1 PBD inh, Sfp inh)
Clc1ccc(CNc2ncnc3[nH]ncc23)c(Cl)c1	none (no result: BAZ2B block, G9a block, Sfp inh)
O=C(O)c1[nH]c2ccc(Cl)cc2c1CC(=O)N1CCN(c2ccccc2)CC1	G9a block 50µM
O=C(NCc1nnc(-c2cc3ccccc3[nH]2)o1)c1ccccc1	none (no result: BAZ2B block, G9a block, PLK1 PBD inh, Sfp inh, HP1b chromo inh)
CCN(C(=O)CSc1nnc(Cn2nnc3ccccc32)o1)c1nc(C)cs1	G9a block inconclusive, PLK1 PBD inh inconclusive, Sfp inh 20µM
COc1ccccc1-n1c(SCC(=O)N(C)C)nnc1-c1ccco1	none (no result: BAZ2B block, G9a block, Sfp inh)
Nc1nc(N2CCN(C(=O)c3ccco3)CC2)nc2ccc(Br)cc12	G9a block 50µM, PLK1 PBD inh inconclusive, Sfp inh inconclusive
COCCCNC(=O)c1ccccc1Oc1ccccc1	none
Cc1ccc(N2C(=O)c3n[nH]c(C)c3C2c2cccnc2)cc1 (stereo not drawn)	G9a block 50µM
CC(C)CN(C(=O)COC(=O)COc1ccc2c(c1)CCC2)c1c(N)n(Cc2ccccc2)c(=O)[nH]c1=O	none (no result: Sfp inh)
O=C(CNC(=S)N(CCCN1CCOCC1)Cc1cccs1)NCc1ccccc1Cl	G9a block 71µM
COc1cc(/C=C2/C(=O)N(c3cccc(Br)c3)N=C2C)cc(OC)c1O	BAZ2B block 10µM, JMJD2A Tudor inh 28µM, G9a block 10µM, PLK1 PBD inh inconclusive, Sfp inh inconclusive, HP1b chromo inh 28µM
Cc1ccc(Nc2cc(C)nc3ncnn23)cc1	G9a block 71µM
COc1ccc(NCC(=O)N/N=C/c2cc([N+](=O)[O-])ccc2N2CCCC2)cc1	BAZ2B block inconclusive, JMJD2A Tudor inh inconclusive, G9a block 8.91µM, PLK1 PBD inh 13.4µM, HP1b chromo inh inconclusive
Cc1ccc(NC(=O)CCC(=O)NNS(=O)(=O)c2ccccc2)cc1C	JMJD2A Tudor inh inconclusive, PLK1 PBD inh 26.7µM, HP1b chromo inh inconclusive
CC1CCCCC1NC(=O)CCCn1c(=S)[nH]c2ccsc2c1=O (stereo not drawn)	G9a block 32µM
COC(=O)c1nc(Nc2cc(F)cc(F)c2)nc(NC2CCCC2)n1	none (no result: BAZ2B block, G9a block, PLK1 PBD inh, Sfp inh, HP1b chromo inh)
CCCN(Cc1ccccc1)C(=S)Nc1cccc(C(F)(F)F)c1	none
O=c1cc(-c2ccccc2)oc2c(O)c(O)ccc12	none (no result: BAZ2B block, JMJD2A Tudor inh, PLK1 PBD inh, HP1b chromo inh)
C=CCN1CCN(C(=O)CCc2ccccc2)CC1	none (no result: G9a block)
COCCn1nnnc1C(c1cc2cc(OC)ccc2[nH]c1=O)N1CCC(Cc2ccccc2)CC1 (stereo not drawn)	none
COc1ccc(N2CCN(C(=O)c3sc4ncn(CC(=O)N5CCCCC5C)c(=O)c4c3C)CC2)cc1 (stereo not drawn)	none (no result: G9a block)
CSCCC(NC(=O)c1ccccc1Cl)C(=O)NCCOc1ccc(C)cc1 (stereo not drawn)	none (no result: BAZ2B block, JMJD2A Tudor inh, G9a block, Sfp inh, HP1b chromo inh)
CCOC(=O)/C(=N\Nc1cc(C(F)(F)F)ccc1Cl)N(CC)CC	BAZ2B block inconclusive, G9a block 3.5µM
O=C1c2ccccc2C(=O)N1CCCc1c[nH]c2ccccc12	BAZ2B block inconclusive, JMJD2A Tudor inh inconclusive, G9a block 50µM, HP1b chromo inh inconclusive
CCOC(=O)c1c(C)nc2c(c1-c1ccc(OC)c(OC)c1)C(=O)c1ccccc1-2	none
CCOC(=O)Nc1sc(C)c(C)c1C(=O)OCC	none
COc1cc(OC)cc(-c2nnc3n2N=C(c2ccc(OC)c(OC)c2)CS3)c1	none (no result: BAZ2B block, G9a block, PLK1 PBD inh, HP1b chromo inh)
Cc1ccccc1NC(=O)Cc1nnc(SCC(=O)NC2=NCCS2)n1C	JMJD2A Tudor inh 25µM, G9a block inconclusive
CC(=O)c1ccc(NC(=S)Nc2ccc3cn[nH]c3c2)cc1	G9a block 45µM, PLK1 PBD inh 30µM, Sfp inh 32µM
COc1ccc(N2CCN(C(=O)CCCNC(=O)Cn3cnc4sc(C)c(C)c4c3=O)CC2)cc1	G9a block 50µM
Clc1ccc(CN2CCC(c3ccccc3)CC2)cc1	none
O=C(Nc1cccnc1)c1cccc(S(=O)(=O)Nc2ccccc2F)c1	G9a block inconclusive, PLK1 PBD inh inconclusive (no result: Sfp inh)
COc1cccc(CCNC(=O)c2c(O)nc3c(C)cccn3c2=O)c1	none (no result: PLK1 PBD inh, Sfp inh)
COc1ccc(S(=O)(=O)NCCc2cn3nc(C)c(C)nc3n2)cc1F	none
Cc1cccc(-n2cc(C(=O)O)c(=O)cc2C)c1	JMJD2A Tudor inh 44.7µM, G9a block 22.4µM
CCCc1nc2ccccc2n1CC(O)COc1ccc(C(=O)OC)cc1 (stereo not drawn)	none (no result: PLK1 PBD inh, Sfp inh)
CCc1ccc2[nH]c(=O)c(C3C(C#N)=C(N)Oc4c3ccc3cccnc43)cc2c1 (stereo not drawn)	BAZ2B block inconclusive, JMJD2A Tudor inh inconclusive
COc1cc(/C=N\Nc2nncn2N)ccc1OC(C)=O	G9a block 71µM
